Test [1] in a line: ATG_GLI_CIS: Attagene CIS-FACTORIAL HepG2 Assay for human Zinc Finger Protein GLI1 (AID 2282945). To be noted: HepG2, Attagene cis-factorial reporter mRNA, GLI element; actives raise or lower the signal. The method, boiled down: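 Transiently transfected HepG2 cells report endogenous transcription factor activity via cis-element-driven reporter units. After 24 h compound exposure, reporter mRNA was measured by RT-PCR with capillary electrophoresis; bidirectional fitting against DMSO baseline.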

Test [2] is described as follows: ATG_GRE_CIS: Attagene CIS-FACTORIAL HepG2 Assay for human Glucocorticoid Response Elements (GRE) (AID 2282947). To be noted: HepG2 GRE cis-reporter, Attagene multiplex mRNA; actives raise or lower the signal. The essentials: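 Endogenous transcription factor activity is read through cis-element reporter constructs transiently transfected into HepG2 cells. After 24 h treatment, labelled RT-PCR products are resolved by capillary electrophoresis; DMSO sets baseline for bidirectional curve fitting.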

The nature of test [3]: ATG_ISRE_CIS: Attagene CIS-FACTORIAL HepG2 Assay for human Interferon Regulatory Factor 1 (IRF1) binding to an Interferon-Stimulated Response Element (ISRE) (AID 2282948). To be noted: HepG2 ISRE cis-reporter (Attagene), mRNA transcription readout; actives raise or lower the signal. The method, boiled down:
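Transfected HepG2 (multiple reporter transcription units, cis elements) dosed 24 h. RNA → oligo(dT) RT → PCR → 6-FAM primer extension → HpaI → CE. DMSO = negative control/baseline.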

A short description of test [4]: ATG_M_32_CIS: Attagene CIS-FACTORIAL HepG2 Assay for M32 Transcription Factor (Internal Marker) (AID 2282949).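 Also: background control marker of the multiplexed CIS panel rather than a real target.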 To be noted: HepG2 Attagene cis-factorial M32 reporter, mRNA; actives raise or lower the signal. The essentials: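 Internal background marker read-out: RT-PCR/capillary electrophoresis fluorescence of reporter transcripts from transiently transfected HepG2 cells after 24 h chemical exposure. Activity fitted bidirectionally relative to DMSO negative control.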

The nature of test [5]: ATG_M_06_CIS: Attagene CIS-FACTORIAL HepG2 Assay for M06 Transcription Factor (Internal Marker) (AID 2282950). To be noted: HepG2 Attagene CIS-FACTORIAL M06 internal marker reporter; actives raise or lower the signal. The method, boiled down: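 Read-out is fluorescence of labelled reporter cDNA fragments resolved by capillary electrophoresis after RT-PCR. Cells: HepG2 carrying transfected cis-promoter reporter units, treated 24 h. Gain or loss of signal fitted relative to DMSO.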

Test [6] deals with Hypoxia-inducible factor 1-alpha (Homo sapiens) (UniProt Q16665). In words: ATG_HIF1a_CIS: Attagene CIS-FACTORIAL HepG2 Assay for human Hypoxia Inducible Factor 1 (HIF1A) (AID 2282951). To be noted: HepG2 Attagene cis-factorial HIF1a reporter transcription; actives raise or lower the signal. The essentials: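 In this multiplexed cell assay, HepG2 cells bearing transfected cis reporters are dosed for 24 h and reporter mRNA is read by RT-PCR plus capillary electrophoresis; signal increases and decreases are both scored against DMSO.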

The target of test [7] is Hepatocyte nuclear factor 6 (Homo sapiens) (UniProt Q9UBC0). In words: ATG_HNF6_CIS: Attagene CIS-FACTORIAL HepG2 Assay for human Hepatocyte Nuclear Factor 6 (HNF6) (AID 2282952). To be noted: HepG2 Attagene cis-factorial HNF6 reporter transcription; actives raise or lower the signal. The essentials: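 HepG2 cells transiently transfected with cis-element-driven multiple reporter transcription units, dosed 24 h; reporter mRNA quantified by RT-PCR, FAM primer extension, HpaI digestion and capillary electrophoresis; bidirectional fit versus DMSO baseline.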

In test [8] the target is Heat shock factor protein 1 (Homo sapiens) (UniProt Q00613). The experiment in a line: ATG_HSE_CIS: Attagene CIS-FACTORIAL HepG2 Assay for human Heat Shock Transcription Factor 1 (HSE) (AID 2282953). To be noted: HepG2 HSE cis-reporter, Attagene RNA transcription; actives raise or lower the signal. The essentials: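 HepG2, transient MRTU transfection, cis-promoter reporters (endogenous TF activity). 24 h compound. RNA → oligo(dT) RT → PCR → 6-FAM primer extension → HpaI cut → CE. Bidirectional fit vs DMSO.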

Test [9] can be described thus: ATG_MRE_CIS: Attagene CIS-FACTORIAL HepG2 Assay for human Metal Responsive Element (MRE) (AID 2282954). To be noted: HepG2 MRE cis-reporter transcription, Attagene multiplex; actives raise or lower the signal. The method, boiled down: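 Fluorescent reporter fragments separated by capillary electrophoresis give mRNA induction for the MRE unit after 24 h treatment of transfected HepG2 cells. Endogenous transcription-factor activity is read; DMSO serves as negative control and baseline.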

The nature of test [10]: ATG_PBREM_CIS: Attagene CIS-FACTORIAL HepG2 Assay for human Phenobarbital-responsive Enhancer Module (PBREM) (AID 2282955). To be noted: HepG2 PBREM cis-reporter, Attagene multiplexed transcription; actives raise or lower the signal. The essentials: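 After a 24 h incubation with test chemical, transfected HepG2 cells yield total RNA; reporter-specific RT-PCR products are fluorescently labelled, HpaI-digested and resolved by capillary electrophoresis against ROX size standards.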

For test [11], the target named is Paired box protein Pax-6 (Homo sapiens) (UniProt P26367). The experiment in a line: ATG_Pax6_CIS: Attagene CIS-FACTORIAL HepG2 Assay for human Paired Box 6 (PAX6) (AID 2282956). To be noted: HepG2 CIS-FACTORIAL PAX6 reporter transcription, RNA readout; actives raise or lower the signal. The essentials: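 Transient MRTU transfection of HepG2 → compound exposure 24 h → TriZol RNA, oligo(dT) RT → PCR, 6-FAM primer extension, HpaI cut → capillary electrophoresis; activity fitted both directions against DMSO.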

Test [12] can be described thus: ATG_PXRE_CIS: Attagene CIS-FACTORIAL HepG2 Assay for human Pregnane X Receptor Element (PXRE) (AID 2282957). To be noted: HepG2 Attagene CIS-FACTORIAL PXRE reporter, mRNA; actives raise or lower the signal. The essentials: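 HepG2 cells transiently transfected with cis-regulated multiple reporter transcription units; endogenous factor activity measured as reporter mRNA 24 h after dosing. RT-PCR, fluorescent primer extension, HpaI digestion, capillary electrophoresis; bidirectional fit versus DMSO baseline.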

Test [13] in a line: ATG_RORE_CIS: Attagene CIS-FACTORIAL HepG2 Assay for human RAR-related Orphan Receptor Element (RORE) (AID 2282959). To be noted: HepG2 Attagene cis-factorial RORE reporter, mRNA; actives raise or lower the signal. The essentials: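 Fluorescence intensity of reporter-specific cDNA fragments, separated by capillary electrophoresis, gives the signal. Source: HepG2 liver cells transiently transfected with cis-element reporters and exposed 24 h; DMSO-normalized bidirectional fit.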

Test [14] is described as follows: ATG_Sox_CIS: Attagene CIS-FACTORIAL HepG2 Assay for human SRY-box transcription factor (SOX) (AID 2282960). To be noted: HepG2 Attagene cis-factorial SOX reporter, mRNA; actives raise or lower the signal. The method, boiled down:
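After 24 h of chemical treatment, transfected HepG2 reporter cells are lysed for total RNA. Transcript levels come from RT-PCR with labelled primer extension and capillary electrophoresis, analysed bidirectionally versus DMSO.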

Test [15] has as its target Transcription factor Sp1 (Homo sapiens) (UniProt P08047). In words: ATG_Sp1_CIS: Attagene CIS-FACTORIAL HepG2 Assay for human Specificity Protein 1 (Sp1) (AID 2282961). To be noted: HepG2 Sp1 cis-reporter transcription, actives raise or lower the signal. The method, boiled down: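 Sp1-driven reporter mRNA, read as capillary electrophoresis fluorescence after RT-PCR, in transiently transfected HepG2 cells dosed for 24 h; signal change in either direction relative to DMSO.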

Test [16] in a line: ATG_SREBP_CIS: Attagene CIS-FACTORIAL HepG2 Assay for human Sterol Regulatory Element Binding (SREBP) (AID 2282962). To be noted: HepG2 Attagene cis-factorial SREBP reporter, mRNA; actives raise or lower the signal. The essentials: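 Transfected HepG2 (cis-regulated reporter library, endogenous TFs) → compound 24 h → total RNA → oligo(dT) RT → reporter-specific PCR → FAM primer extension, HpaI cut → CE fluorescence. Fit bidirectional vs DMSO.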

For test [17], the target named is Signal transducer and activator of transcription 3 (Homo sapiens) (UniProt P40763). The experiment in a line: ATG_STAT3_CIS: Attagene CIS-FACTORIAL HepG2 Assay for human Signal Transducer and Activator of Transcription 3 (STAT3) (AID 2282963). To be noted: HepG2, Attagene cis-factorial STAT3 reporter transcription; actives raise or lower the signal. The essentials: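 Values derive from bidirectional fits relative to DMSO of reporter mRNA levels, measured by RT-PCR with capillary electrophoresis, in HepG2 cells carrying transiently transfected cis-regulated reporter units and exposed 24 h.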

A short description of test [18]: ATG_TA_CIS: Attagene CIS-FACTORIAL HepG2 Assay for human TA Basal Promoter (AID 2282964). To be noted: HepG2 Attagene CIS-factorial TA basal promoter reporter; actives raise or lower the signal. The essentials:
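Read-out: fluorescent reporter-transcript fragments resolved by capillary electrophoresis after RT-PCR and HpaI digestion. Source: HepG2 cells carrying transiently transfected multi-reporter cis constructs, treated 24 h. Endpoint fitted bidirectionally relative to DMSO.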

Test [19] can be described thus: ATG_PPRE_CIS: Attagene CIS-FACTORIAL HepG2 Assay for human Peroxisome Proliferator-activated Response Element (PPRE) (AID 2282958). To be noted: HepG2 PPRE cis-element reporter, Attagene transcription factor profiling; actives raise or lower the signal. The method, boiled down: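 Multiplexed reporter transcription units under cis-regulatory promoters were transfected into HepG2 cells to capture endogenous factor activity. A 24 h incubation preceded RNA isolation and fluorescent RT-PCR fragment analysis.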

Active and inactive are the calls of the source. The calls were made as follows: active = hit-call score of the fitted dose curve at least 0.9, where 1 is the maximum; inactive = score below 0.9.

Chain of Hepatocyte nuclear factor 6 (Homo sapiens) (Q9UBC0 whole entry, looked up): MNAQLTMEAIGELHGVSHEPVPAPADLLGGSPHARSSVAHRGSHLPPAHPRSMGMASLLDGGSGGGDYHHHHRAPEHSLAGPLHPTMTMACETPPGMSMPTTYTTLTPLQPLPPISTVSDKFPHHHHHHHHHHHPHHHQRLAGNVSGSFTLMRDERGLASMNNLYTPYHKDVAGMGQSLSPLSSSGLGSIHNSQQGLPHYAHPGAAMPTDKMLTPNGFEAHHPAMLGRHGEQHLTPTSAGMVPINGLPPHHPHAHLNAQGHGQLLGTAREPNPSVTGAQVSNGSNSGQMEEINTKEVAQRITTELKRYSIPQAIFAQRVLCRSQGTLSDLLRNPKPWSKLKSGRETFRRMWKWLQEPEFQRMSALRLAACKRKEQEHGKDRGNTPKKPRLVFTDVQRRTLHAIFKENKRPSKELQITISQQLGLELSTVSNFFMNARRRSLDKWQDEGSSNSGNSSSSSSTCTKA
Chain of Paired box protein Pax-6 (Homo sapiens) (P26367 whole entry, looked up): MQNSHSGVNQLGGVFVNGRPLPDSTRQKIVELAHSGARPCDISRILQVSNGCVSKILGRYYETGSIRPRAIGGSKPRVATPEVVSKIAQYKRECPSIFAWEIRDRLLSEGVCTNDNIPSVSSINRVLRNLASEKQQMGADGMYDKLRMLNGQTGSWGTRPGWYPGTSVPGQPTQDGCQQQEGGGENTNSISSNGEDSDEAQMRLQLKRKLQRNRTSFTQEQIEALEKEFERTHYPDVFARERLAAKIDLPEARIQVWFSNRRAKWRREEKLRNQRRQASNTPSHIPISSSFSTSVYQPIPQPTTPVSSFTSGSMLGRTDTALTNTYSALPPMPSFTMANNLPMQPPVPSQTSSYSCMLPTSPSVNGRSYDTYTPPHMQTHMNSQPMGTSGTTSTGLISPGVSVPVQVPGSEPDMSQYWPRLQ
Chain of Heat shock factor protein 1 (Homo sapiens) (Q00613 whole entry, looked up): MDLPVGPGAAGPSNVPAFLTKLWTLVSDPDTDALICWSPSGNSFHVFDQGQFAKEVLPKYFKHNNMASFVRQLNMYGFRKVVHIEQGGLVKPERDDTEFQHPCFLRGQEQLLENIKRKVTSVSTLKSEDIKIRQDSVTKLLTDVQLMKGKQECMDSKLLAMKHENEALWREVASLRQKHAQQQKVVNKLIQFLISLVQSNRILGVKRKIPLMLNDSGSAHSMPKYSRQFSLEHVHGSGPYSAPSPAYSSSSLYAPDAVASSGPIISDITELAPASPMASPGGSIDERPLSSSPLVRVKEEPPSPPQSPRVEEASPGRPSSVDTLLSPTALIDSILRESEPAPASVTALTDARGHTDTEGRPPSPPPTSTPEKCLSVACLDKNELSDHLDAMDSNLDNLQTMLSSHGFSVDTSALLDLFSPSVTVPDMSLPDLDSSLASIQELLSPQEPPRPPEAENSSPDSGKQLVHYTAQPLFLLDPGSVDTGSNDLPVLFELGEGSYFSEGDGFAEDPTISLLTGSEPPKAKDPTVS
Chain of Hypoxia-inducible factor 1-alpha (Homo sapiens) (Q16665 whole entry, looked up): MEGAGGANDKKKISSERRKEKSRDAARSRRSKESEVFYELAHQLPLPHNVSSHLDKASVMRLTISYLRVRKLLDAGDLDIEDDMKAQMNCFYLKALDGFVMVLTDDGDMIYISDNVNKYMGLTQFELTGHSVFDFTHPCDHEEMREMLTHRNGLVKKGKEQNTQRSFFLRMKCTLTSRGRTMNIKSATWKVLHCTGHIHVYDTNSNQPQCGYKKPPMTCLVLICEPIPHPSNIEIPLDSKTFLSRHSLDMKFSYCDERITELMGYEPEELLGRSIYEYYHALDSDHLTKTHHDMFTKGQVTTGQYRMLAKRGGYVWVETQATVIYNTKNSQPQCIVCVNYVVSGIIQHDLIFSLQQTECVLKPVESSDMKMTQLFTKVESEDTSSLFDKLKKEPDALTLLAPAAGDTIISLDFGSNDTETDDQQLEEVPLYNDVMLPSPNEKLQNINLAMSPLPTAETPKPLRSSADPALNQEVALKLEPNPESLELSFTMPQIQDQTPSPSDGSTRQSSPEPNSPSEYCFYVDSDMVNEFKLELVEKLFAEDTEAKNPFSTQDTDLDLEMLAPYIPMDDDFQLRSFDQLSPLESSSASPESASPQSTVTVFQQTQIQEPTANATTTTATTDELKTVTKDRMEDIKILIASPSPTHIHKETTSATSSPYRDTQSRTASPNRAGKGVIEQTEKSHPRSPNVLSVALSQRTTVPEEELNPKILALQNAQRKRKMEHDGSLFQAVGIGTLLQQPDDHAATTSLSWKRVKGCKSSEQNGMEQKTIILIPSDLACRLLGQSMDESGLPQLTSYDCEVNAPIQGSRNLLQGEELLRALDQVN
Chain of Signal transducer and activator of transcription 3 (Homo sapiens) (P40763 whole entry, looked up): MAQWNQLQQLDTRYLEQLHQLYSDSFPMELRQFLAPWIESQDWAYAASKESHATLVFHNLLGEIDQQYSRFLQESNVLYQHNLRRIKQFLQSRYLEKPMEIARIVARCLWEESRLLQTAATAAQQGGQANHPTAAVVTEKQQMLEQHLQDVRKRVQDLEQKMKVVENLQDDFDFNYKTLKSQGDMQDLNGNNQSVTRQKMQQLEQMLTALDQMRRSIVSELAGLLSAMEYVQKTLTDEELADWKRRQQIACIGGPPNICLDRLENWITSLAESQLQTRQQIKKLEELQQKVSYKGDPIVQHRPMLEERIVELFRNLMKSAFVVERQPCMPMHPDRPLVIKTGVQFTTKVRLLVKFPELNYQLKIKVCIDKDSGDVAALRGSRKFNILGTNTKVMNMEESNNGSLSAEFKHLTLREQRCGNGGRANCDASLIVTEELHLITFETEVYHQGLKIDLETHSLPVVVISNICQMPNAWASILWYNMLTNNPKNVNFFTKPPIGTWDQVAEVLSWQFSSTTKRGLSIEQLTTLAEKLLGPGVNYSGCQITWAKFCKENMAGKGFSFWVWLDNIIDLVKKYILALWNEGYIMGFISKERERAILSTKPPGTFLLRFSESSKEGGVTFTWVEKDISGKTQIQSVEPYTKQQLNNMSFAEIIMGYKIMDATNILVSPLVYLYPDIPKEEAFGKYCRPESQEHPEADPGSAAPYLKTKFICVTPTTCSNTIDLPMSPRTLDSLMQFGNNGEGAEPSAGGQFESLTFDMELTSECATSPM
Chain of Transcription factor Sp1 (Homo sapiens) (P08047 whole entry, looked up): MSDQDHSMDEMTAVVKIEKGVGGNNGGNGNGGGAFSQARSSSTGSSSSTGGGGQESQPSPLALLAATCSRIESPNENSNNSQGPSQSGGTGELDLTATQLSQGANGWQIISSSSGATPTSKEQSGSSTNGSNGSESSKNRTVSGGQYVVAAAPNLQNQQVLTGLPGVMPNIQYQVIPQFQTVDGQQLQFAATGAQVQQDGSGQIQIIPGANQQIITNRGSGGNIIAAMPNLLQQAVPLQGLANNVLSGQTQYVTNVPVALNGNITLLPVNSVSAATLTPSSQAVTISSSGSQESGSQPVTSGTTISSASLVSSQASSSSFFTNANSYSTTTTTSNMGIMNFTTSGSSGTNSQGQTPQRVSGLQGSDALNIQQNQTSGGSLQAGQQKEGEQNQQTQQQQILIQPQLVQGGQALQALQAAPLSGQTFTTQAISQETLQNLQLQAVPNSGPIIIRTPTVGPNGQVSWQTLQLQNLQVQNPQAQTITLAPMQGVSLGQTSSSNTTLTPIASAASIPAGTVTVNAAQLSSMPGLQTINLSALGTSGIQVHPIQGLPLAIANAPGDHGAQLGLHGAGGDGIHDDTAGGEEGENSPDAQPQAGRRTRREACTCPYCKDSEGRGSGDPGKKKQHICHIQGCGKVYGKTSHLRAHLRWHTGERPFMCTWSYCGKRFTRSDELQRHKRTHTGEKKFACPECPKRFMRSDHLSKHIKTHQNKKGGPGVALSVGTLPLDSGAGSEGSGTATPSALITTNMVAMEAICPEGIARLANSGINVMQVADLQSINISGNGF

On to `CC(CC(C)C)=NO`, for which the compound was classed as inactive in test [1], in [2], in test [3], in test [4], in [5] and in test [6]. Also, the result in test [7], in test [8], in test [9], in test [10], in test [11] and in test [12] was inactive. In addition, the compound was called inactive in [13], in [14], in [15], in test [16] and in [17].
Consider `C[Si](C)(C)N[Si](C)(C)C`, for which the call in test [1], in test [2], in [3], in test [4], in test [5] and in [6] was inactive. Also, the compound was classed as inactive in test [7], in test [8], in [9], in [10], in test [11] and in [12]. The outcome in [13], in test [14], in test [15], in [17] and in test [18] was inactive.
As a reminder, the AC50 is the concentration giving half of the maximal activity seen. For `C=C1C[C@H]2[C@@H]3C=C(C)C4=CC(=O)CC[C@]4(C)[C@H]3CC[C@]2(C)[C@@]1(OC(C)=O)C(C)=O`, the compound was classed as inactive in test [1], in test [3], in [4], in test [5], in test [6] and in [7]. The outcome in test [13], in test [15] and in test [17] was inactive. Further, the half-maximal activity concentration (AC50) was 0.057 µM (active) in test [2]; 96.4 µM (active) in test [8]; 74.1 µM (active) in test [9]; 113 µM (active) in test [10]; 63 µM (active) in test [11]; 3.44 µM (active) in [12]. Further, the figures for the AC50 in test [16] and in [18] were 63 µM (active) and 50.8 µM (active), respectively.
In the case of `O=C(O)CCCC(=O)O`, the compound was called inactive in test [1], in test [2], in [3], in [4], in test [5] and in test [6]. Also, the compound was classed as inactive in test [7], in test [8], in test [9], in test [10], in [11] and in test [19]. In addition, the result in [13], in test [14], in [15], in test [17] and in test [18] was inactive.
For the compound `C=C(C)C(=O)OCCOC(=O)C(=C)C`, the outcome in test [1], in test [2], in test [3], in test [4], in test [5] and in test [6] was inactive. The compound was called inactive in test [7], in [8], in test [9], in test [10], in test [11] and in test [13]. For the same compound, the compound was classed as inactive in test [15], in test [16], in [17] and in test [18].
Take `C=CC(=O)NCOCCCC`: the call in test [1], in test [2], in test [3], in test [4], in test [5] and in test [6] was inactive. Moreover, the call in test [7], in test [8], in test [9], in test [10], in [11] and in test [19] was inactive. In addition, the result in [13], in test [14], in [15], in [16], in test [17] and in test [18] was inactive.
Regarding `CCCCCC[C@@H](O)C/C=C\CCCCCCCC(=O)OCC(O)CO` (some centres not stated), the AC50 was 143 µM (active) in test [1]; 149 µM (active) in test [2]; 160 µM (active) in [4]; 67.2 µM (active) in test [6]; 184 µM (active) in [8]; 144 µM (active) in [9]. Besides, the concentration at half-maximal activity (AC50) is 134 µM (active) in [11]; 11 µM (active) in test [19]; 190 µM (active) in test [15]; 122 µM (active) in test [16]; 150 µM (active) in test [18]. In addition, the compound was called inactive in test [3], in test [5], in test [7], in test [12], in test [13] and in [14]. The result in test [17] was inactive.
On to `CCCCOC(=O)C(C)CC` (configuration not stated), for which the outcome in test [1], in test [2], in test [3], in test [4], in test [5] and in test [6] was inactive. Further, the compound was classed as inactive in test [7], in test [8], in [9], in [10], in test [11] and in test [13]. Further, the outcome in [14], in test [15], in test [17] and in test [18] was inactive. Moreover, in [12], the AC50 is 27.1 µM (active).

The record behind these values is PubChem BioAssay (EPA / NIEHS).
